The nature of assay [1]: STM_H9_NormalizedViability: Cytotoxicity Assessment at 120 hours in the Stemina devTOX quickPredict H9 human embryonic stem cell (hESC)-based Assay (AID 2283784). The essentials: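 CellTiter-Fluor RFU, background-subtracted, expressed relative to 0.1% DMSO neutral control by plate. Pluripotent H9 cells; treatment with daily re-dosing. Plates carried 1uM methotrexate (positive) and 5 nM methotrexate (negative) references.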

In assay [2] the test system is turtle Androgen Receptor (AR), gene 101947425. Put plainly: ATG_trAR_XSP1: Attagene TRANS-FACTORIAL Multi-Species (XSP1) HepG2 Assay for turtle Androgen Receptor (AR) (AID 2283786). The essentials: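 Partial androgen stimulation is provided by 3 nM 6-alpha-fluorotestosterone in a multi-species trans-factorial panel expressing a turtle AR–GAL4 fusion in HepG2. After 24 h, reporter mRNA is measured by RT-PCR and capillary electrophoresis and fitted upward against DMSO.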

Assay [3] addresses AR (gene 367) (UniProt P10275). Put plainly: ACEA_AR_antagonist_80hr: ACEA Biosciences xCELLigence Real-Time Cell Analysis on Androgen Receptor Antagonism for Proliferation (AID 2283787).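 Also: 22Rv1 human prostate cancer cells with growth followed by electrical impedance; hits lower the impedance growth signal relative to DMSO.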 The essentials:
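Using 22Rv1 cells held in assay medium, we dosed compounds (100 uM maximum final, 1:4 serial, eight points, 0.5% DMSO at top) and recorded cell-electrode impedance; the 80 hr timepoint was analyzed against DMSO.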

Assay [4] concerns the target Estrogen receptor beta (Homo sapiens) (UniProt Q92731). Put plainly: ATG_hERb_XSP1: Attagene TRANS-FACTORIAL Multi-Species (XSP1) HepG2 Assay for human Estrogen Receptor (ESR2) (AID 2283788). The essentials:
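Multiplexed trans-activation in transfected HepG2: ERβ-Gal4 reporter transcripts after 24 h treatment, detected by RT-PCR plus capillary electrophoresis.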

The target of assay [5] is GAL4 Transcription Factor (Internal Marker), GAL4 (gene 855828) (UniProt P04386). Nature of the assay: ATG_GAL4_XSP1: Attagene TRANS-FACTORIAL Multi-Species (XSP1) HepG2 Assay for GAL4 Transcription Factor (Internal Marker) (AID 2283789). The essentials:
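This background-control endpoint measures GAL4-driven reporter mRNA via RT-PCR and capillary electrophoresis of labelled fragments. Transiently transfected HepG2 cells were treated 24 h, with 3 nM 6-alpha-fluorotestosterone included, and gain-of-signal was fitted against DMSO.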

Assay [6] can be described thus: ATG_M_06_XSP1: Attagene TRANS-FACTORIAL Multi-Species (XSP1) HepG2 Assay for M06 Transcription Factor (Internal Marker) (AID 2283790). The essentials: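 This background-control readout tracks M06 reporter mRNA, measured by RT-PCR and capillary electrophoresis. HepG2 cells transiently carrying the GAL4-UAS reporter panel were dosed for 24 h with 3 nM 6-alpha-fluorotestosterone added for partial AR stimulation; increases were scored relative to DMSO.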

Assay [7] in a line: ATG_M_61_XSP1: Attagene TRANS-FACTORIAL Multi-Species (XSP1) HepG2 Assay for M61 Transcription Factor (Internal Marker) (AID 2283797). The essentials: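 Background-control readout: reporter transcripts measured by RT-PCR and capillary electrophoresis 24 h after dosing transiently transfected HepG2 multi-reporter cells, with 3 nM 6-alpha-fluorotestosterone present. Fitted in the positive direction relative to DMSO.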

Assay [8] can be described thus: ATG_M_32_XSP1: Attagene TRANS-FACTORIAL Multi-Species (XSP1) HepG2 Assay for M32 Transcription Factor (Internal Marker) (AID 2283799). The essentials: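 Reporter transcripts from the M32 internal-control unit measured by RT-PCR, FAM labelling, HpaI digestion and capillary electrophoresis after 24 h compound exposure of transfected HepG2, 3 nM 6-alpha-fluorotestosterone included; DMSO baseline, positive-direction fit.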

Assay [9] deals with Peroxisome proliferator-activated receptor gamma (Homo sapiens) (UniProt P37231). Nature of the assay: ATG_hPPARg_XSP1: Attagene TRANS-FACTORIAL Multi-Species (XSP1) HepG2 Assay for human Peroxisome Proliferator-activated Receptor gamma (PPARg) (AID 2283800). The essentials:
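Reporter mRNA induction, measured by RT-PCR with capillary electrophoresis 24 h after dosing, scored as gain over DMSO. Transfected HepG2 cells express exogenous NR-Gal4 chimeras driving GAL4-UAS reporters; medium includes 3 nM 6-alpha-fluorotestosterone.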

The target in assay [10] is mouse Peroxisome Proliferator-activated Receptor gamma (PPARg), Pparg (gene 19016) (UniProt P37238). Put plainly: ATG_mPPARg_XSP1: Attagene TRANS-FACTORIAL Multi-Species (XSP1) HepG2 Assay for mouse Peroxisome Proliferator-activated Receptor gamma (PPARg) (AID 2283802). The essentials:
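Readout is reporter mRNA induction, measured by RT-PCR with 6-FAM labelling, HpaI digestion and capillary electrophoresis, 24 h post-dose relative to DMSO. Transient multi-reporter transfection of human HepG2 with mouse PPARg–GAL4 fusion; 3 nM 6-alpha-fluorotestosterone included.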

For assay [11], the target named is Nuclear receptor subfamily 1 group I member 2 (Mus musculus) (UniProt O54915). Put plainly: ATG_mPXR_XSP1: Attagene TRANS-FACTORIAL Multi-Species (XSP1) HepG2 Assay for mouse Pregnane X Receptor (PXR) (AID 2283803). The essentials: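 Transiently transfected HepG2 cells expressing a receptor-Gal4 chimera drive a GAL4-UAS reporter; 3 nM 6-alpha-fluorotestosterone included. Reporter mRNA read 24 h post-dose by RT-PCR and capillary electrophoresis; gain of signal relative to DMSO.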
Nuclear receptor subfamily 1 group I member 2 (Mus musculus), sequence (O54915 whole entry, looked up, the tested form may be a part): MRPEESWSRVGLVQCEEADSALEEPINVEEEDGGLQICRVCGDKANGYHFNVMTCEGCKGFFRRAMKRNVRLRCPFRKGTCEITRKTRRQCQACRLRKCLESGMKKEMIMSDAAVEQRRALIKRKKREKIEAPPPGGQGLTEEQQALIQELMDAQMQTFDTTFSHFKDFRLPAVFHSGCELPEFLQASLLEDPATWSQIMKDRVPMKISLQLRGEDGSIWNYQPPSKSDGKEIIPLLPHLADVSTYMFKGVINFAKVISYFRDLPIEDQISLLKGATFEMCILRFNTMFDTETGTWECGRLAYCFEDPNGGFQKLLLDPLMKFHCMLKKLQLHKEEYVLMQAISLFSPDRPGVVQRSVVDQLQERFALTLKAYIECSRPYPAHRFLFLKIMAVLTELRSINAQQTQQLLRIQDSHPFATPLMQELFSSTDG

Assay [12] has as its target zebrafish Thyroid Hormone Receptor beta (TRb), thrb (gene 30607) (UniProt Q9PVE4). Put plainly: ATG_zfTRb_XSP1: Attagene TRANS-FACTORIAL Multi-Species (XSP1) HepG2 Assay for zebrafish Thyroid Hormone Receptor beta (TRb) (AID 2283809). The essentials:
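HepG2 cells transiently transfected with multiplexed GAL4-UAS reporter units expressing chimeric zebrafish TRb–Gal4. Dosed 24 h with 3 nM 6-alpha-fluorotestosterone present; reporter mRNA measured by RT-PCR, HpaI digestion and capillary electrophoresis; gain of signal versus DMSO.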

Assay [13] can be described thus: ATG_XTT_Cytotoxicity_XSP1: Cytotoxicity Assessment in the Attagene TRANS-FACTORIAL Multi-Species (XSP1) HepG2 Assay (AID 2283810). The essentials:
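XTT viability readout taken at 24 hours post-dosing in HepG2 liver cells co-treated with 3 nM 6-alpha-fluorotestosterone. Signal loss relative to DMSO controls reflects cytotoxicity.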

Assay [14] concerns the target AR (gene 367) (UniProt P10275). Nature of the assay: ACEA_AR_agonist_80hr: ACEA Biosciences xCELLigence Real-Time Cell Analysis on Androgen Receptor Agonism for Proliferation (AID 2283783).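 Also: hits increase impedance growth signal above DMSO baseline.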 The essentials: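 Real-time cell-growth kinetics were recorded by electrode impedance in 22Rv1 cells exposed to test chemicals up to 100 uM final; the 80 h timepoint served as the readout, fitted upward relative to DMSO controls, in biological duplicate.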

Records with an inconclusive call do not appear. Active and inactive are the calls of the source. The calls were made as follows: active = hit-call score of the fitted dose curve at least 0.9, where 1 is the maximum; inconclusive = response in the unintended direction; inactive = score below 0.9.

Usually AC50 stands for the concentration at which the activity in the assay is half-maximal.

AR (gene 367), sequence (P10275 whole entry, looked up): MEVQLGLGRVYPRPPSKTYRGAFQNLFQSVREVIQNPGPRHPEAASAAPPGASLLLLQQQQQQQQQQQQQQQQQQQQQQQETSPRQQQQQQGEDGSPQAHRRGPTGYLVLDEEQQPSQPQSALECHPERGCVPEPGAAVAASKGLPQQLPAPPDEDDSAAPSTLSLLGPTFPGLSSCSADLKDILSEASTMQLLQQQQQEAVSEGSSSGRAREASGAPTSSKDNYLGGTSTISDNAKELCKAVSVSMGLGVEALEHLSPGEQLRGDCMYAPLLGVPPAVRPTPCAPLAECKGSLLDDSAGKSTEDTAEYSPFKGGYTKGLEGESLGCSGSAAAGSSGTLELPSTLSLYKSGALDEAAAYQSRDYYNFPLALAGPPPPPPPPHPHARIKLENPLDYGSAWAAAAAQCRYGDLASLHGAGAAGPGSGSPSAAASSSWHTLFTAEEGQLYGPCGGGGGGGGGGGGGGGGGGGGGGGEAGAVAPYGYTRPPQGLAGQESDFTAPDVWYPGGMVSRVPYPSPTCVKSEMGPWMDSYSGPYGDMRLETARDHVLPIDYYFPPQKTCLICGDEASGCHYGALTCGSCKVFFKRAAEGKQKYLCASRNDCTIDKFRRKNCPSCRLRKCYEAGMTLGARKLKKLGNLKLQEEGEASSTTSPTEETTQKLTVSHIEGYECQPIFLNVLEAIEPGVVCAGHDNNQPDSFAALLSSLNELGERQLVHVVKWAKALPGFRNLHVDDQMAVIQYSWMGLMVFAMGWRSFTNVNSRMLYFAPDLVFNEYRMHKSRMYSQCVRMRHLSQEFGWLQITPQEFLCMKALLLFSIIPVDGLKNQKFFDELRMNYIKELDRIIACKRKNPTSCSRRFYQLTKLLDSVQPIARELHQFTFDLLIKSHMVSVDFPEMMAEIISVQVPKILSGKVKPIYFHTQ
zebrafish Thyroid Hormone Receptor beta (TRb), thrb (gene 30607), sequence (Q9PVE4 whole entry, looked up, the tested form may be a part): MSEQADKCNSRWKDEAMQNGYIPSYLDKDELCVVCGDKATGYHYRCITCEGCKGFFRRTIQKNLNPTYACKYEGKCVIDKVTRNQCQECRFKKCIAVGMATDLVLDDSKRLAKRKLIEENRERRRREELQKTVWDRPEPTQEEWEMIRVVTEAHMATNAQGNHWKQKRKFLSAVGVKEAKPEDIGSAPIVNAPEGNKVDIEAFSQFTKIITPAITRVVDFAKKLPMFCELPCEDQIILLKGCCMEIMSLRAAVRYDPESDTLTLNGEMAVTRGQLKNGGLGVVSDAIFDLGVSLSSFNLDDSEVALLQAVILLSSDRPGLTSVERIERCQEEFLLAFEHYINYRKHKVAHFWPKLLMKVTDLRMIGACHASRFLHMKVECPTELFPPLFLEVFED
mouse Peroxisome Proliferator-activated Receptor gamma (PPARg), Pparg (gene 19016), sequence (P37238 whole entry, looked up, the tested form may be a part): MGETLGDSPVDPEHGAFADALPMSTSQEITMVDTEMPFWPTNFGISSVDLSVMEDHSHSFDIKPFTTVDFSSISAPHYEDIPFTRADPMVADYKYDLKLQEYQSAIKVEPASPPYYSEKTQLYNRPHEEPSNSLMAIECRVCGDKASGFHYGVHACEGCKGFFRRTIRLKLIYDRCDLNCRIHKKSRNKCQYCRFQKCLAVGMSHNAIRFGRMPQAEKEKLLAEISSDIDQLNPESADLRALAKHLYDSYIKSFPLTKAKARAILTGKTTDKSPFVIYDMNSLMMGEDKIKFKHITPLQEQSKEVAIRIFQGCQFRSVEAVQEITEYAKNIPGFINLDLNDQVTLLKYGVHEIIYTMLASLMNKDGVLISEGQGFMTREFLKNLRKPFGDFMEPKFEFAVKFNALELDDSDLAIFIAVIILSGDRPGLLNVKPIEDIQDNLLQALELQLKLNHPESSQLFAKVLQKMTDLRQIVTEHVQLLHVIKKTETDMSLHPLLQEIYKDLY
Peroxisome proliferator-activated receptor gamma (Homo sapiens), sequence (P37231 whole entry, looked up, the tested form may be a part): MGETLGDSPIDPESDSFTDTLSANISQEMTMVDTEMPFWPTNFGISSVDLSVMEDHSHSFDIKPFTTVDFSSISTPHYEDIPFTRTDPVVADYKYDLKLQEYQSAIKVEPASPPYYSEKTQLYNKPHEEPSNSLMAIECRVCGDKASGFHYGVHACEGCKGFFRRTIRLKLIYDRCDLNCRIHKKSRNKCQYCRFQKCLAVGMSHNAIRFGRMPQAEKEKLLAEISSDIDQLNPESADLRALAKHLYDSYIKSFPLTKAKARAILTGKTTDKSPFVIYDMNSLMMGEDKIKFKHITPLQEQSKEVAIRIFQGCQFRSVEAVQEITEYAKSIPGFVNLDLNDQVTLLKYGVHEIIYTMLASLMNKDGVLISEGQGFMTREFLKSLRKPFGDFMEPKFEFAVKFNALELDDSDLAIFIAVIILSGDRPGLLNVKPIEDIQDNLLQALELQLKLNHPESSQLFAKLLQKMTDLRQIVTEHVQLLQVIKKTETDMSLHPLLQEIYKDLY
Estrogen receptor beta (Homo sapiens), sequence (Q92731 whole entry, looked up, the tested form may be a part): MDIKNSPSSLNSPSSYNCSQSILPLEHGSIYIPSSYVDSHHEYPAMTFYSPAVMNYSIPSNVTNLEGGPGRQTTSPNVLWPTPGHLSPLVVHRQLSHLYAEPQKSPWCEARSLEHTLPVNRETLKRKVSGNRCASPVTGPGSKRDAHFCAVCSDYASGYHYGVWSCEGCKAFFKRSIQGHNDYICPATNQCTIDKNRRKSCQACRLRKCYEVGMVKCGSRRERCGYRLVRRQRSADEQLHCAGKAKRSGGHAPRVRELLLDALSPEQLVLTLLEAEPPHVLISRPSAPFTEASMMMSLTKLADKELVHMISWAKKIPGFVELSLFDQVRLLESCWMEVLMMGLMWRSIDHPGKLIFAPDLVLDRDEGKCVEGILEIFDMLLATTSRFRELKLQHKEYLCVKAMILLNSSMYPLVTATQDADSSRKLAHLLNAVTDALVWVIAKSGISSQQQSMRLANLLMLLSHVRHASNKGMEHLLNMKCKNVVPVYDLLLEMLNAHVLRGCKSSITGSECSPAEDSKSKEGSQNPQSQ
GAL4 Transcription Factor (Internal Marker), GAL4 (gene 855828), sequence (P04386 whole entry, looked up, the tested form may be a part): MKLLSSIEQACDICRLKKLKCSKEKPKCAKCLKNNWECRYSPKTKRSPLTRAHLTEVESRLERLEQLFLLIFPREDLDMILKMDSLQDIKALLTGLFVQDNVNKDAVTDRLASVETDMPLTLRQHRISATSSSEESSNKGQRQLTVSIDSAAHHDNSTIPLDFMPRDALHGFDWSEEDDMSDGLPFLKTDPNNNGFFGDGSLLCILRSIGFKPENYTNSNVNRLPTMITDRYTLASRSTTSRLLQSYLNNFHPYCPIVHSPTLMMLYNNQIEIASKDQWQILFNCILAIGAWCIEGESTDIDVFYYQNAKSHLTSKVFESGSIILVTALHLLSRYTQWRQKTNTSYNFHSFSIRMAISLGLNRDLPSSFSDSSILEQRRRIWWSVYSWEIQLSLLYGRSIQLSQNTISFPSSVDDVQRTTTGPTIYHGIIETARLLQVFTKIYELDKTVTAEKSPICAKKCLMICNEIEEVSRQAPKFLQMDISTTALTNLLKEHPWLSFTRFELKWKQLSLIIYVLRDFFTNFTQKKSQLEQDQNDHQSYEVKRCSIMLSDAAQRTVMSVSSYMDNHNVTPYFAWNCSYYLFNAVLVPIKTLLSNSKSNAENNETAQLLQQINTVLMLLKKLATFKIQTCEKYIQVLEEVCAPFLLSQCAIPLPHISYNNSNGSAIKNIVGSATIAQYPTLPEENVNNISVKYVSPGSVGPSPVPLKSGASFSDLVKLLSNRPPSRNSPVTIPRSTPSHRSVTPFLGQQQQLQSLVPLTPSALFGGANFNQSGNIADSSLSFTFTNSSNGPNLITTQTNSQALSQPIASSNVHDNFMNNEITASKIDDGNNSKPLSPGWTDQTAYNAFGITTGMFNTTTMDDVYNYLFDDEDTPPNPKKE

With `Cc1c2ccccc2c(C)c2c1ccc1ccccc12`, the outcome in [1], in assay [2], in assay [4], in assay [5], in [6] and in assay [7] was inactive. Further, in assay [8], the outcome was inactive. The AC50 is 46.5 µM (active) in assay [3]; 23.2 µM (active) in assay [9]; 13.8 µM (active) in [10]; 0.828 µM (active) in [11]; 60.9 µM (active) in assay [12]; 33.2 µM (active) in assay [13].

As for `CCN(Cc1cccnc1)C(=O)c1cccc(Cl)c1[C@]1(C)C(=O)N(Cc2ccc(OC)cc2OC)c2ccc(Cl)cc21`, the outcome in assay [14] was inactive. Further, the AC50 in assay [3] is 32 µM (active).

Take `O=C(Nc1ccc(Cl)cc1)Nc1ccc(Cl)c(Cl)c1`: the molecule was classed as inactive in assay [14] and in assay [1]. Also, the AC50 in [3] was 5.97 µM (active).

On to `COc1cc(C(=O)NC2CCN(C)CC2)ccc1Nc1ncc2c(n1)N(C1CCCC1)CC(F)(F)C(=O)N2C`, for which the result in assay [14] was inactive. Also, the AC50 was 0.0449 µM (active) in assay [1] and 0.0058 µM (active) in assay [3].

Consider `O=C(O)Cn1c(=O)n(Cc2ccc(Br)cc2F)c(=O)c2ccc(Cl)cc21`, for which, in assay [3], the molecule was classed as inactive.

In the case of `NCc1cccc(C2CCN(C(=O)c3ccc(C#Cc4ccccc4F)o3)CC2)c1`, the molecule was called inactive in [14]. In assay [3], the AC50 was 23.5 µM (active).

With `CCCCCCCCN(C)CCCCCCCC`, the outcome in [14], in assay [1] and in [3] was inactive.

On to `CN(C[C@@H](CC[N+]12CCC(C3CCCCC3)(CC1)CC2)c1ccc(Cl)c(Cl)c1)C(=O)c1cc(C(F)(F)F)cc(C(F)(F)F)c1`, for which the concentration at half-maximal activity (AC50) in assay [1] is 16.4 µM (active); in assay [3], 7.24 µM (active).

On to `CCCCOC(=O)c1ccc(O)cc1`, for which the outcome in assay [1] was inactive. The AC50 in [3] was 67.9 µM (active).

For `CCCCCCCCCCCC[N+](C)(C)C`, the AC50 in assay [1] is 8.63 µM (active).

On to `COc1cccc([C@H](O)C2CCN(CCc3ccc(F)cc3)CC2)c1OC`, for which, in assay [1], the result was inactive.

In the case of `CC(=O)N1CCN(c2ccc(OC[C@H]3CO[C@](Cn4ccnc4)(c4ccc(Cl)cc4Cl)O3)cc2)CC1`, in assay [1], the result was inactive.

These data come from PubChem BioAssay (EPA / NIEHS).
